Source: PubChem (National Center for Advancing Translational Sciences (NCATS))
Sampled rows, rich in hits. Any-hit rate of the full collection: about 11%.
Pf growth 96h = P. falciparum growth inhibition at 96 hours | P. falciparum luciferase reporter growth, 96 h | Potency, µM (series often up to 28.7 µM), for the others: at the highest dose activity change, negative = inhibition, actives largely listed as inhibitors | hit rate 6.9% among 320,000; further: on the % scale 0 is the no-effect control and ±100 the full control effect
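Two parasite generations (96 h, 37 C, 5% CO2) of compound exposure in infected erythrocytes (0.05% parasitemia, 2% hematocrit). Luciferase-reporter P. falciparum; decreased luminescence indicates inhibited growth, aimed at apicoplast-acting delayed death.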
NS1 function inh = inhibitors of influenza NS1 protein function; Potency, µM (highest dose often 46.1 µM), for inactives: at the top dose activity, positive = more growth; hit rate 0.4% among 270,000; AID 2326; calls by dose curve; further: actives are rising curves; nearly all actives have a fitted effect of over 50% in size
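Recovery from NS1-induced slow growth read by OD600 in budding yeast switched to galactose assay medium (pH 6.0, -URA) at 1:100 dilution. Compound 23 nl per well; the matching strain lacking NS1 serves as control.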
Sm TGR block = inhibitors of Schistosoma mansoni thioredoxin glutathione reductase; purified TGR, DTNB reduction, TNB absorbance 405 nm; Potency, µM (doses to about 114 µM), inactives show at the highest dose activity change, negative = inhibition, actives largely listed as inhibitors; hit rate 3% among 360,000; AID 485364; further: on the % scale 0 is the no-effect control and ±100 the full control effect; nearly all actives have a fitted effect of over 60% in size
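TGR 20 nM + NADPH 100 uM (dispensed conc.), cpd preinc 15 min RT; start with NADPH (500 uM addition) then DTNB (15 mM addition). Kinetic TNB absorbance, 405 nm filter. Four-parameter Hill fit across titration.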
Pf growth 48h = inhibits P. falciparum growth in the first generation, 48 h; hit rate 5.9% among 310,000; P. falciparum luciferase growth in erythrocytes, 48 h; Potency, µM (doses to about 28.7 µM), without a hit: top-dose activity change, negative = inhibition, hits mostly inhibitors; further: on the % scale 0 is the no-effect control and ±100 the full control effect
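Luciferase-expressing P. falciparum in infected erythrocytes (2% hematocrit, 0.1% parasitemia final) in RPMI 1640/0.5% Albumax were exposed to compound for 48 hours at 37 C, 5% CO2; growth read as luminescence.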
AMA1-RON2 inh = disrupts binding of P. falciparum AMA1 to RON2. AlphaScreen AMA1-biotinylated RON2 peptide binding. Potency, µM (titrated, usually from 58.2 µM), for the others: at the highest dose activity change, negative = inhibition, most hits filed as inhibitors. hit rate 0.2% among 360,000. AID 720542;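 further: 0% = vehicle wells and -100% = peptide control; nearly all actives have a fitted effect of over 45% in size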
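AMA1 (3D7) with his tag at 25 nM final met compounds first, then biotinylated RON2 peptide at 25 nM; detection used donor plus acceptor beads, 10 µg/mL apiece, read by AlphaScreen after 30 min at room temperature.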
* = called active by the depositor; [ ] = another dose, or the depositor's remark. Unless noted, the call rests on the fitted dose curve; in most records, active means well fitted curve in the direction sought with a large enough effect; inconclusive means small, poorly fitted or top-dose-only effect, or another doubt; inactive means no such curve, though single readings can be large; an effect the other way counts as inactive or inconclusive. Potency means the concentration at half of the fitted maximal effect.

What do the screens show for `CCOC(=O)Cc1csc(NC(=O)CCN2C(=O)c3cccc([N+](=O)[O-])c3C2=O)n1`?
Pf growth 96h: 13µM*; NS1 function inh: 4%; Sm TGR block: -15%; Pf growth 48h: 9%; AMA1-RON2 inh: 5%

What do the screens show for `CCN(C(=O)c1cccc(S(=O)(=O)N2CCc3ccccc32)c1)C1CCS(=O)(=O)C1` (centres undefined)?
Pf growth 96h: inconclusive; Sm TGR block: -17%; Pf growth 48h: -28%; AMA1-RON2 inh: 0%

How did O=C(NC(=S)Nc1ccc(S(=O)(=O)N2CCCC2)cc1)C1CC1 do in these assays?
Pf growth 96h: 0%; NS1 function inh: -7%; Pf growth 48h: inconclusive; AMA1-RON2 inh: 78%

How did Cc1cccc(C(=O)OCC(=O)Nc2ccccc2C(=O)NC2CC2)c1 do in these assays?
Pf growth 96h: inconclusive; Sm TGR block: -29%; Pf growth 48h: inconclusive; AMA1-RON2 inh: 20%

How did CCCCOc1c(Br)cc(CNCCCN2CCOCC2)cc1OC do in these assays?
Pf growth 96h: 10µM*; NS1 function inh: 17%; Sm TGR block: 0%; Pf growth 48h: 13µM*; AMA1-RON2 inh: 4%

How did CCN1CCN(c2ccc(S(=O)(=O)N3CCCCC3)cc2NC(=O)c2ccccc2)CC1 do in these assays?
Pf growth 96h: -13%; Sm TGR block: -1%; Pf growth 48h: inconclusive; AMA1-RON2 inh: -3%

How did COc1ccc(C2CC(O)(c3ccccc3)Oc3cc(OC)c(OC)c(OC)c32)cc1 (centres undefined) do in these assays?
Pf growth 96h: 10µM*; NS1 function inh: 5%; Sm TGR block: -28%; Pf growth 48h: 10µM*; AMA1-RON2 inh: -22%

How did O=C(NC1CCCCC1)C(c1ccc(F)cc1)N(Cc1ccco1)C(=O)c1ccccn1 (centres undefined) do in these assays?
Pf growth 96h: 43%; Sm TGR block: inconclusive; Pf growth 48h: inconclusive; AMA1-RON2 inh: 16%

What do the screens show for `COc1ccc(-c2nn(-c3ccccc3)cc2C(=O)Nc2ccc(C(=O)O)cc2)cc1`?
Pf growth 96h: inconclusive; NS1 function inh: 4%; Sm TGR block: 2%; Pf growth 48h: -15%; AMA1-RON2 inh: 5%

Results for COc1ccccc1N1CCN(CC(=O)Nc2ccc(-n3cnnn3)cc2)CC1 ?
Pf growth 96h: 5%; Sm TGR block: -5%; Pf growth 48h: -10%; AMA1-RON2 inh: 6%

Results for N=c1sc2ccccc2n1-c1ccccc1 ?
Pf growth 96h: -13%; NS1 function inh: 6%; Sm TGR block: -11%; Pf growth 48h: -5%; AMA1-RON2 inh: -1%

What do the screens show for `CCc1cccc(CC)c1NC(=S)NCCc1c(C)[nH]c2ccccc12`?
Pf growth 96h: 13µM*; NS1 function inh: 13%; Sm TGR block: -4%; Pf growth 48h: 13µM*; AMA1-RON2 inh: 51%

Results for COc1cccc(-c2nn(-c3ccc(C)cc3)cc2C(=O)NCC(c2cccs2)N2CCOCC2)c1 (centres undefined) ?
Pf growth 96h: inconclusive; Sm TGR block: -18%; Pf growth 48h: 3.3µM*; AMA1-RON2 inh: -5%

What do the screens show for `CCOc1cc(N2CCOCC2)c(OCC)cc1NC(=O)CSc1ccccc1C(=O)O`?
Pf growth 96h: 9.3µM*; Sm TGR block: -10%; Pf growth 48h: inconclusive; AMA1-RON2 inh: -6%

Results for COc1ccc2cc([C@H](C)C(=O)N(C)Cc3ccccc3N3CCCC3)ccc2c1 ?
Pf growth 96h: 3.7µM*; NS1 function inh: -28%; Sm TGR block: -9%; Pf growth 48h: inconclusive; AMA1-RON2 inh: inconclusive

Results for COc1ccc(/C=N/Nc2nc3ccccc3[nH]2)cc1OC ?
Pf growth 96h: inconclusive; NS1 function inh: 18%; Sm TGR block: 0%; Pf growth 48h: 0.47µM*; AMA1-RON2 inh: 22%[11.6 µM]

How did CC(=O)N1CCc2c(sc(NC(=O)CCS(=O)(=O)c3ccccc3)c2C(N)=O)C1 do in these assays?
Pf growth 96h: -27%; NS1 function inh: 2%; Sm TGR block: -2%; Pf growth 48h: inconclusive; AMA1-RON2 inh: 0%

Results for CCN(CC)CCCNC(=O)c1sc2nc(-c3ccc(F)cc3)cn2c1C ?
Pf growth 96h: 13µM*; NS1 function inh: -10%; Sm TGR block: 3%; AMA1-RON2 inh: -1%

What do the screens show for `COc1ccc(CN(CC(=O)NCc2ccc(F)cc2)C(=O)c2csnn2)cc1`?
Pf growth 96h: -1%; NS1 function inh: inconclusive; Sm TGR block: -1%; Pf growth 48h: 1%; AMA1-RON2 inh: 13%

What do the screens show for `CN1OC[C@@H]2CN(C(=O)CCc3ccccc3)[C@H](c3cccc(N4CCOCC4)c3)C[C@@H]21`?
AMA1-RON2 inh: 2%

Results for COc1ccc(-c2nc(CS(=O)CC(=O)NCc3cccnc3)c(C)o2)cc1 (centres undefined) ?
Pf growth 96h: 29%; NS1 function inh: inconclusive; Sm TGR block: -33%; AMA1-RON2 inh: 3%

Results for O=c1c(Cl)c(O)c2cccc3c4ccccc4n1c23 ?
Pf growth 96h: 51%; NS1 function inh: -30%; Sm TGR block: 5%; Pf growth 48h: -19%; AMA1-RON2 inh: -4%

What do the screens show for `Cc1ccc(OCCC(=O)Nc2ccc(S(=O)(=O)N3CCCC3)cc2)cc1`?
Pf growth 96h: inconclusive; Sm TGR block: 5%; Pf growth 48h: inconclusive; AMA1-RON2 inh: -9%

Results for CC(C)(C)OC(=O)N1CCC(C(=O)NCC2CCCO2)CC1 (centres undefined) ?
Pf growth 96h: -30%; NS1 function inh: 2%; Sm TGR block: -28%; Pf growth 48h: 1%; AMA1-RON2 inh: 2%

How did CCOC(=O)C1=C(O)/C(=C\c2cc(C)n(-c3ccccc3F)c2C)N=C1C do in these assays?
Pf growth 96h: inconclusive; Sm TGR block: 25µM*; Pf growth 48h: inconclusive; AMA1-RON2 inh: 4%

How did CCC1=C(OC(=O)N(CC)CC)N2C(=O)OC(=NCc3ccccc3)[C@]2(C)[C@H]2C1=CC[C@H]1C(=O)N(CC)C(=O)[C@H]12 do in these assays?
Pf growth 96h: inconclusive; NS1 function inh: -4%; Sm TGR block: -4%; Pf growth 48h: 12µM*; AMA1-RON2 inh: -4%

How did Cc1cc(-c2cc(C(=O)O)c3ccccc3n2)c(C)s1 do in these assays?
Pf growth 96h: 1.7µM*; NS1 function inh: 2%; Pf growth 48h: 16%; AMA1-RON2 inh: -1%

How did CCOc1cc(C#N)c(NC(=O)c2cccc(S(=O)(=O)N3CCOCC3)c2)cc1OCC do in these assays?
Sm TGR block: -9%

Results for COc1ccc2cc(CN(CC3COCCO3)S(=O)(=O)c3ccccc3)c(=O)[nH]c2c1 (centres undefined) ?
Pf growth 96h: 13%[5.75 µM]; NS1 function inh: -9%; Sm TGR block: 0%; Pf growth 48h: -16%; AMA1-RON2 inh: 0%

How did CCOc1ccc(CCNC(=O)c2cccc(Nc3nc4ccccc4nc3-n3nc(C)cc3C)c2)cc1OCC do in these assays?
Sm TGR block: -2%

Results for CN(C)CC(=O)c1ccc(-c2ccccc2)cc1 ?
Pf growth 96h: 10%; NS1 function inh: -110%; Sm TGR block: inconclusive; Pf growth 48h: 18%; AMA1-RON2 inh: -8%

How did CN1CCN(c2nc(Nc3cccc(C(F)(F)F)c3)nc(N3CCOCC3)n2)CC1 do in these assays?
Pf growth 96h: 0%; NS1 function inh: -32%; Sm TGR block: 11%; Pf growth 48h: 2.1µM*; AMA1-RON2 inh: inconclusive

What do the screens show for `CCOc1cccc(C(=O)N(Cc2ccc(N(C)C)cc2)CC2CCCO2)c1` (centres undefined)?
Sm TGR block: 2%

Results for Cc1cccc(CS(=O)(=O)Cc2ccc(C(=O)NCCN3CCCCC3C)o2)c1 (centres undefined) ?
Pf growth 96h: 19%; NS1 function inh: 2%; Sm TGR block: 35µM*; Pf growth 48h: -24%; AMA1-RON2 inh: -6%

Results for CCCN1CCN(CCCNC(=O)c2cc3c(=O)n(C)c4ccccc4c3n2C)CC1 ?
Pf growth 96h: 3%; NS1 function inh: 1%; Sm TGR block: -6%; AMA1-RON2 inh: 9%
